In PubChem BioAssay (NCATS):
Where “and” joins values, the source holds several entries; their conditions need not be identical. Identical values can stand only once. Records with an inconclusive call do not appear. Calls of active or inactive are those of the source. Unless noted, calls come from the whole dose curve; as a rule, active = well fitted curve in the direction sought with a large enough effect; inconclusive = small, poorly fitted or top-dose-only effect, or another doubt; inactive = no such curve, though single readings can be large; an effect the other way counts as inactive or inconclusive.

Key:
[1] = qHTS assay for environmental chemicals that activate the Aryl hydrocarbon Receptor (AhR) signaling pathway (AID 651777); conditions: 1A2-DRE human hepatoma cells, luciferase, 24 h; activation: hits give high values; note: nearly all actives have a fitted effect of over 15% in size; note: potency is the fitted concentration of half-maximal effect; for activation: % of control where 0% means no effect
In short: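 Concentration–response screening used 1,200 1A2-DRE cells per well, 24 hr compound exposure (37 C, 5% CO2), and One-Glo luminescence as the AhR-driven CYP1A2 reporter signal.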

[2] = biological target: Peroxisome proliferator-activated receptor alpha (Homo sapiens) (UniProt Q07869); assay: qHTS assay for small molecule agonists of the peroxisome proliferator-activated receptor alpha (PPARalpha) signaling pathway (AID 651778); conditions: PathHunter PPARalpha complementation, chemiluminescence, 6 h; max response: hits give high values; note: % of control where 0% means no effect
In short: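 Cells plated at 2,000/well and held overnight at 37 C, 5% CO2, then compound added by pin tool for 6 hr; after PathHunter detection reagent and 60 min at room temperature, chemiluminescence from enzyme complementation was read.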

[3] = biological target: Arylsulfatase A (Homo sapiens) (UniProt P15289); assay: qHTS screen for enhancers of Arylsulfatase A (ASA1): LOPAC Validation Assay (AID 720538); note: potency is the fitted concentration of half-maximal effect
In short: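 SV40-transformed skin fibroblasts from an MLD patient (ASA-I179S) were treated with compounds for 48h at 37 degree C, then lysed with 0.5mM pNCS final substrate for 14h at room temperature; NaOH stop, fluorescence read (Ex=525 nm; Em=598 nm).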

[4] = qHTS for compounds that reverse cellular toxicity of Amyloid beta (A-beta) peptide in yeast: LOPAC Validation Assay (AID 720559);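 note: plate controls were DMSO for no effect and equimolar ferric chloride plus clioquinol rescue for full effect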
In short: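 Yeast cells expressing toxic A-beta were combined with pinned compounds in growth medium and incubated 48 hr at 30 C. Growth was read as absorbance at 600 nm and normalized to DMSO and to an equimolar FeCl3/clioquinol positive control.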

[5] = qHTS for Activators of Parkin Expression: LOPAC Validation Assay (NLuc Reporter) (AID 720572;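 note: 0% = DMSO and 100% = positive control compound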)
In short: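 Cells harboring the Parkin-promoter coincidence reporter were treated for 24 h at seven concentrations. NLuc output was measured sequentially after the FLuc channel and scaled between DMSO and positive control values.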

[6] = qHTS for Activators of Parkin Expression: LOPAC Validation Assay (FLuc Reporter) (AID 720573;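 note: 0% = DMSO and 100% = positive control compounds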)
In short: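 Neuronal cell line stably carrying FLuc/NLuc coincidence reporter under Parkin promoter; cells plated 24 h, then compounds added in 7-point dose response for 24 h at 37 C. FLuc luminescence read; normalized to DMSO and positive control (100%).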

[7] = qHTS assay for small molecule agonists of the antioxidant response element (ARE) signaling pathway measured by Nrf2-dependant transcriptional activity (AID 720636; active = well fitted curve in the direction sought with a large enough effect in the repeat runs; an effect the other way counts as inactive or inconclusive;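 note: HepG2 cells with an ARE-driven luciferase reporter; % of control where 0% means no effect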)
In short: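 Attachment 6 hr at 37 C, then compound versus DMSO vehicle for 16 hr in ARE-luc HepG2 cells (1% dialyzed FBS); luminescence recorded 30 min after ONE-Glo addition at room temperature.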

[8] = biological target: T1, Hexokinase-4 (Homo sapiens) + Glucokinase regulatory protein (Homo sapiens) (UniProt P35557+Q14397); assay: qHTS assay for inhibitors of recombinant human GCK-GKRP interaction: Diaphorase-coupled assay (AID 743205)
In short: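 GST-GCK (10 nM) with FLAG-GKRP (10 nM), 5 mM glucose and 0.4 mM ATP in pH 7.6 Hepes; compounds preincubated 20 min with substrate. G6PDH/diaphorase coupling converts resazurin to resorufin, read kinetically (ex 525/em 590 nm) for 30 min.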

[9] = biological target: T1, Hexokinase-4 (Homo sapiens) + Glucokinase regulatory protein (Homo sapiens); assay: qHTS assay for inhibitors of recombinant human GCK-GKRP interaction: ADP-Glo assay (AID 743206);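 note: plate controls were DMSO plus enzyme for no effect and no enzyme for full effect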
In short: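 Pin-transferred compounds meet a 15 nM GST-GCK/15 nM FLAG-GKRP/2 uM S6P mix (dispense concentrations). ATP is then added to 0.4 mM final with 5 mM glucose, and the reaction runs 60 min at room temperature. ADP is quantified luminescently.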

[10] = biological target: T1, Hexokinase-4 (Homo sapiens) + Glucokinase regulatory protein (Homo sapiens); assay: qHTS assay for inhibitors of recombinant human GCK-GKRP interaction: HTRF assay (AID 743207);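 note: 0% = DMSO with GCK present and -100% = DMSO wells lacking GCK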
In short: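 GST-GCK and FLAG-GKRP (5 nM each) were combined with 2 uM S6P in pH 7.1 Hepes/MgCl2/KCl/DTT buffer, then compound and anti-FLAG XL665/anti-GST K antibodies were added. After 60 min at room temperature, HTRF 665/615 nm emission was read.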

[11] = qHTS assay to identify small molecules that stimulate interleukin-8 (IL-8) secretion (AID 651758; active = well fitted activation curve with a large enough effect in the signal ratio; the % refers to the signal ratio; note: 0% is about no effect)
In short: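 Quantitative HTS in THP-1 monocytic cells at 2000 cells per well, with 16 hrs compound incubation at 37 C. IL-8 in the medium was then quantified by HTRF immunoassay, read after 1-3 hrs at room temperature.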

[12] = biological target: Nuclear receptor ROR-gamma (Homo sapiens) (UniProt P51449); assay: qHTS assay for small molecule antagonists of the retinoid-related orphan receptor gamma (ROR-gamma) signaling pathway (AID 651802);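 note: CHO cells with doxycycline-induced ROR-gamma expression; series mostly up to about 92 µM; % is set by controls: 0 for no effect and ±100 for the full control effect; nearly all actives have a fitted effect of over 60% in size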
In short: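 Steps: cells dispensed; compound or DMSO transferred by pin tool; doxycycline added to induce the ROR response element-driven luciferase; plates held 16hr at 37C; ONE-Glo added and luminescence measured.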

[13] = qHTS assay for small molecule antagonists of the retinoid-related orphan receptor gamma (ROR-gamma) signaling pathway - cell viability counter screen (AID 720652; active = well fitted curve in the direction sought with a large enough effect in the repeat runs; an effect the other way counts as inactive or inconclusive;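 note: CHO reporter cells with doxycycline-induced ROR-gamma expression; series mostly up to about 92 µM; compound exposure lasted 16 hr before ATP read; % is set by controls: 0 for no effect and ±100 for the full control effect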)
In short: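 Steps: seed CHO cells bearing TET-inducible ROR and ROR response element-luciferase; rest 5 hr at 37 C; add compound, then doxycycline; incubate 16 hr; add CellTiter-Glo and read luminescence as ATP-based viability.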

[14] = qHTS assay for small molecule agonists of the antioxidant response element (ARE) signaling pathway measured by Nrf2-dependant transcriptional activity - cell viability counter screen (AID 720653; active = well fitted curve in the direction sought with a large enough effect in the repeat runs; an effect the other way counts as inactive or inconclusive; note: potency is the fitted concentration of half-maximal effect; for max response: % is set by controls: 0 for no effect and ±100 for the full control effect); conditions: ARE-bla HepG2 viability, CellTiter-Glo ATP luminescence, 16 h; max response: hits give low values
In short: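 ARE-bla HepG2 cells (2,000/well) rested 5 hrs at 37C/5% CO2, then exposed to compounds in DMSO for 16 hrs. Viability was read in the same wells as intracellular ATP by luminescence, 30 min at room temperature after reagent addition.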

[15] = qHTS Assay for Identifying Gametocytocidal Compounds (AID 743244); note: potency is the fitted concentration of half-maximal effect;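 for max response: % is set by controls: 0 for no effect and ±100 for the full control effect; actives lower the fluorescent signal which means gametocytes are killed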; conditions: P. falciparum 3D7 stage III-V gametocytes, alamarBlue, 72 h; max response: hits give low values
In short: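 Using 20,000 stage III–V 3D7 gametocytes per well, compounds were incubated 72 h under 37 °C/5% CO2. Viability was then assessed by 24 h alamarBlue reduction, measured fluorometrically at 525/598 nm.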

[16] = qHTS assay for cell viability of HEK293 cells (AID 743288); conditions: ATP luminescence (CellTiter-Glo), 18 h; max response: hits give low values; note: nearly all actives have a fitted effect of over 50% in size; note: potency is the fitted concentration of half-maximal effect; for max response: % is set by controls: 0 for no effect and ±100 for the full control effect
In short: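 After 18 h compound exposure at 37 C, parental HEK293 cells (2,000/well) are lysed with CellTiter-Glo and luminescence is read following 30 min at room temperature.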

[17] = qHTS assay for cell viability of the p53RE-bla HCT-116 cell line (AID 743292); note: nearly all actives have a fitted effect of over 55% in size; note: potency is the fitted concentration of half-maximal effect
In short: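 Compound-exposed HCT-116 (p53RE-bla) cells, 4,000 per well, were kept 16 h at 37 C following a 5 h preincubation. Cell number was estimated from total ATP by CellTiter-Glo luminescence read after 30 min at room temperature.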

[18] = biological target: Tyrosine-protein kinase Yes (Homo sapiens) (UniProt P07947); assay: qHTS for small molecule inhibitors of Yes1 kinase: Primary Screen (AID 686947); note: potency is the fitted concentration of half-maximal effect; nearly all actives have a fitted effect of over 60% in size
In short: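 ADP-Glo luminescence reports ADP formed by 4 nM Yes1 phosphorylating poly(E4Y) (0.3 mg/mL) with 0.1 mM ATP for 60 min at room temperature, following 20 min compound preincubation; normalised between DMSO wells with and without enzyme.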

[19] = qHTS for small molecule inhibitors of Yes1 kinase: Counter Assay (AID 686950);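 note: no kinase present so only ADP-Glo detection of a fixed ADP amount is tested; luminescence from ADP-Glo reporting ADP in a fixed ATP and ADP mixture; series mostly up to about 77 µM; 0% = DMSO wells with ATP plus ADP and -100% = ATP-only wells without ADP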
In short: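 Measuring interference with ADP-Glo, the assay ran 60 min at room temperature on an ATP/ADP mix lacking enzyme. Values were normalized to ATP-plus-ADP (maximum) and ATP-only (minimum) DMSO controls.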

Sequence of Arylsulfatase A (Homo sapiens) (P15289 whole entry, looked up): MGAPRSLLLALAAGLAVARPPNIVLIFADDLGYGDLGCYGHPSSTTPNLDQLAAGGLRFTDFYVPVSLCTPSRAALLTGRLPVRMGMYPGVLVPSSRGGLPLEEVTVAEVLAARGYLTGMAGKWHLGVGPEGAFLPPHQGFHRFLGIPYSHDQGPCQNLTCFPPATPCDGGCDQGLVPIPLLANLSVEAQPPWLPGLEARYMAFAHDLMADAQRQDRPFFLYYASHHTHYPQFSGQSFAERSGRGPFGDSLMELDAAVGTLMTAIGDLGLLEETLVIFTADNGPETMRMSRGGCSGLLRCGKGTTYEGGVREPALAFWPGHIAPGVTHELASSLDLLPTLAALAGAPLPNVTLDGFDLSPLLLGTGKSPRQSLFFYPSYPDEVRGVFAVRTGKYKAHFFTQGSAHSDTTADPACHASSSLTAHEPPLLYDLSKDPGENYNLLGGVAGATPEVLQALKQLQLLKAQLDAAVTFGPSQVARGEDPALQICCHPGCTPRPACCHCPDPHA
Sequence of Peroxisome proliferator-activated receptor alpha (Homo sapiens) (Q07869 whole entry, looked up): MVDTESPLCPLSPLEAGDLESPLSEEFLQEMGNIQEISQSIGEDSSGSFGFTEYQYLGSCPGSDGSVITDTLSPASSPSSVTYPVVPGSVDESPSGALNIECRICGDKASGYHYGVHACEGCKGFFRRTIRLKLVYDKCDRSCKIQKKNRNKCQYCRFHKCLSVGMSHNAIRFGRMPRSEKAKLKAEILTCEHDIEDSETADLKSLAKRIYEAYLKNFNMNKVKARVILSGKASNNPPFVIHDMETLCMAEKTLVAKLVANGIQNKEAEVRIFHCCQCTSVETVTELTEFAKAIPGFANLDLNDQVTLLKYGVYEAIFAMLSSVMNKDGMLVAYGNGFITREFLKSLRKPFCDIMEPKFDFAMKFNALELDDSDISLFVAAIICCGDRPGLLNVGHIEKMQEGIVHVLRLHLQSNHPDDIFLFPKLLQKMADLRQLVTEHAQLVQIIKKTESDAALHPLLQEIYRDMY
T1 sequence (P35557 whole entry, looked up): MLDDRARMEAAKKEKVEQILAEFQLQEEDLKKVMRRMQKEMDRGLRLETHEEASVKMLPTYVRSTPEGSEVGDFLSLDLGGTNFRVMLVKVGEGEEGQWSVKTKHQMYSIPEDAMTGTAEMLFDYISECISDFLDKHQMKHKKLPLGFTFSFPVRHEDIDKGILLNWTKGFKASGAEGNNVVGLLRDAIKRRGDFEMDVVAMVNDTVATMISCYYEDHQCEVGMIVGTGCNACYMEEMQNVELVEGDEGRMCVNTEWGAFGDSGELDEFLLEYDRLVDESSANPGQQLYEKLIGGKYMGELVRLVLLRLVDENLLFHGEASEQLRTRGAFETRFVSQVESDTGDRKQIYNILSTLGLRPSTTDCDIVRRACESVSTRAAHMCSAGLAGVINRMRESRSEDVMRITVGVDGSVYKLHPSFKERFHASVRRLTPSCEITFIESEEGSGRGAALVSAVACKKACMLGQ
T1 sequence (Q14397 whole entry, looked up): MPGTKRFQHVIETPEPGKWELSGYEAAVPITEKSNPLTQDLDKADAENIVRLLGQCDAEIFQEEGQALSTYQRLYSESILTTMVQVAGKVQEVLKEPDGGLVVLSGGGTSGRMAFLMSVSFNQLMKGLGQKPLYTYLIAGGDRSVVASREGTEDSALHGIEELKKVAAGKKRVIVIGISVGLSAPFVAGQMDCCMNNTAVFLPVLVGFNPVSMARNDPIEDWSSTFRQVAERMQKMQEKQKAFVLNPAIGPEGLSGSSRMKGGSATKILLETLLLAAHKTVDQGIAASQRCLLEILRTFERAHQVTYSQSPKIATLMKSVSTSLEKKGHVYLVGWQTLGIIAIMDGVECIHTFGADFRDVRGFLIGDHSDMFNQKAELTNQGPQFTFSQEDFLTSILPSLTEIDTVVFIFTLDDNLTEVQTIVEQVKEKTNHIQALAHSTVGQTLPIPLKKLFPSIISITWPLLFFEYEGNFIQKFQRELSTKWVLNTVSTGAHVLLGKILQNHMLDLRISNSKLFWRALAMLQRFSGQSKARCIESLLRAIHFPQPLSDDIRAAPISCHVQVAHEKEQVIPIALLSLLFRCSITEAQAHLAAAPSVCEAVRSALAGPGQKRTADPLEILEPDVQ
Sequence of Nuclear receptor ROR-gamma (Homo sapiens) (P51449 whole entry, looked up): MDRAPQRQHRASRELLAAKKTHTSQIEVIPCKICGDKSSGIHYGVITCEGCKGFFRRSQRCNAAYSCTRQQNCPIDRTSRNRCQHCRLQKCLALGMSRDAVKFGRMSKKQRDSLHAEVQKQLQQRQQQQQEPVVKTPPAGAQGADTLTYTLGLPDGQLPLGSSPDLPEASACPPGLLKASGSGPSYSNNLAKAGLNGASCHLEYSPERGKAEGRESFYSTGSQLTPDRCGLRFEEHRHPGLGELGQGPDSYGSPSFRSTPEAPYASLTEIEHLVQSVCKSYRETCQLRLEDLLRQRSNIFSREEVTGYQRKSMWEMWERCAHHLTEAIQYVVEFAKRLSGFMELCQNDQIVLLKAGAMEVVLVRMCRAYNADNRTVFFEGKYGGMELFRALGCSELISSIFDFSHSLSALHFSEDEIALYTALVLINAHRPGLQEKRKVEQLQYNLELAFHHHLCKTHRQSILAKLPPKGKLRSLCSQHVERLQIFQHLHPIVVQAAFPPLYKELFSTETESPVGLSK
Sequence of Tyrosine-protein kinase Yes (Homo sapiens) (P07947 whole entry, looked up): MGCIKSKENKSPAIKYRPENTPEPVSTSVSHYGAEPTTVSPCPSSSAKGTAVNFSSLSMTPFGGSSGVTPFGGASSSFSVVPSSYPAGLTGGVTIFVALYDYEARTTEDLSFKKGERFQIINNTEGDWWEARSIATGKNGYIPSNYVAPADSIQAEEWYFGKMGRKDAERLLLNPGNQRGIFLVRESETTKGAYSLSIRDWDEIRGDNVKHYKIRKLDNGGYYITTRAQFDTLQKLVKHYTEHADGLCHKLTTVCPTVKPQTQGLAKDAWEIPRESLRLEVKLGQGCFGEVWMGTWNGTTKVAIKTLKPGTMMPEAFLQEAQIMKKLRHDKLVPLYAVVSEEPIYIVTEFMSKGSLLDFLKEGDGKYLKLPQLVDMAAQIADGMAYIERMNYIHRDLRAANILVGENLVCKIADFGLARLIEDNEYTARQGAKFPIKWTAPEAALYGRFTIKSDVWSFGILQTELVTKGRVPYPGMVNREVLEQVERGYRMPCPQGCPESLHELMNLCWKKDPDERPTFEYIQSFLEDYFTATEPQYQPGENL

O=C(c1ccc(OCCN2CCCCC2)cc1)c1c(-c2ccc(O)cc2)sc2cc(O)ccc12
inactive: activation [1] -4.31% | max response [2] -6.34% | Potency [3] | outcome [4] | outcome [5] | Potency [6] | outcome [7] | Potency [8] | Potency [9] | Potency [10]

COc1ccc2[nH]cc(CCNC(C)=O)c2c1
inactive: outcome [11] | activation [1] 0.634% and 1.82% and 3.42% | max response [2] -3.03% and -8.27% and 0.529% | Potency [12] | Potency [3] | outcome [4] | outcome [5] | Potency [6] | outcome [7] | Potency [13] | max response [14] -10.7% and -6.82% and 8.47% | Potency [8] | Potency [9] | Potency [10] | max response [15] 6.15% and 3.87% | max response [16] -9.99% and -9.18% and -3.1% | Potency [17]

O=C1c2c(O)ccc(O)c2C(=O)c2c(NCCNCCO)ccc(NCCNCCO)c21
inactive: outcome [19] | outcome [4] | outcome [5] | Potency [6] | Potency [8] | Potency [9] | Potency [10]
active: Potency [18] 34.5 µM | Potency [3] 23.9 µM | Potency [15] 7.94 µM and 1.41 µM

O=C(Nc1ccc([N+](=O)[O-])cc1Cl)c1cc(Cl)ccc1O
inactive: max response [2] -1.62% | Potency [3] | outcome [7] | Potency [8] | Potency [9] | Potency [10]
active: Potency [1] 1.41 µM | Potency [16] 7.08 µM

CN(Cc1cnc2nc(N)nc(N)c2n1)c1ccc(C(=O)N[C@@H](CCC(=O)O)C(=O)O)cc1
active: Potency [14] 0.0447 µM | Potency [17] 0.282 µM
inactive: max response [2] -3.74% | Potency [3] | outcome [4] | outcome [5] | Potency [6] | outcome [7] | Potency [8] | Potency [9] | Potency [10] | max response [15] -2.41% and 9.8%

NCCCCCC(=O)O
inactive: Potency [3] | outcome [4] | outcome [5] | Potency [6] | Potency [8] | Potency [9] | Potency [10] | max response [15] -0.169% and -6.11%

Nc1nnc(-c2cccc(Cl)c2Cl)c(N)n1
inactive: Potency [3] | outcome [4] | outcome [5] | Potency [6] | Potency [8] | Potency [9] | Potency [10] | max response [15] 5.45% and 12.4%
